Measurements: PubChem BioAssay (NCATS)
Results filed as inconclusive are left out. The source made the active and inactive calls. Calls come from the whole dose curve; as a rule, active = well fitted curve in the direction sought with a large enough effect; inconclusive = small, poorly fitted or top-dose-only effect, or another doubt; inactive = no such curve, though single readings can be large; an effect the other way counts as inactive or inconclusive.

Key:
[1] = target: Thioredoxin reductase 1, cytoplasmic (Rattus norvegicus) (UniProt O89049); assay: qHTS Assay for Substrates of Mammalian Selenoprotein Thioredoxin Reductase 1 (TrxR1) (AID 488772);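 note: a drop in NADPH fluorescence below the no-compound background marks a TrxR1 substrate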; note: potency is the fitted concentration of half-maximal effect
Procedure, shortened: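 In this dual-purpose format, potential substrates are identified from the first fluorescence read after selenite addition, not from the 8-minute delta. Rat enzyme is preincubated with NADPH and then with compound at ~22 deg C.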

[2] = target: M-phase phosphoprotein 8 (Homo sapiens) (UniProt Q99549); assay: qHTS Validation Assay for Inhibitors for MPP8 Chromodomain Interactions with Methylated Histone Tails (AID 488949);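 note: AlphaScreen signal from MPP8 chromodomain bound to biotinylated H3K9me3 peptide; top concentration of the series differs between compounds; nearly all actives have a fitted effect of over 55% in size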
Procedure, shortened: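 MPP8 (50 nM) was preincubated with biotinylated H3(1-18)K9me3 peptide (50 nM) in PBS pH 7.4, 0.01% Tween-20 for 30 min at room temperature, then with compounds for 30 min; binding was detected by AlphaScreen.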

[3] = target: Methanococcus maripaludis chaperonin (MmCpn) (UniProt Q6LX38); assay: High-Throughput Screening for Modulators of Cytosolic Chaperonin Activity: MmCpn Primary Screen (AID 488978);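 note: 50 nM MmCpn enzyme hydrolysing 30 µM ATP at 37 °C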
Procedure, shortened: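 MmCpn (50 nM final) was preincubated with compound 5 min at RT, then 30 uM ATP (final) was added and the reaction ran 10 min at 37C. ADP produced was detected by Transcreener HTRF (ex 320 nm; em 590/665 nm).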

[4] = target: Transient receptor potential cation channel subfamily V member 1 (Homo sapiens) (UniProt Q8NER1); assay: HTS Assay for Compounds that Act as Enhancers of the Vanilloid Receptor 1 (AID 488979)
Procedure, shortened: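 TRPV1 cells loaded with Fluo-8 calcium dye; compound added and Ca2+ signal (ex 480/em 520 nm) followed 3 min, then capsaicin at EC20 added and read 2 more min to detect enhancement.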

[5] = target: Thyrotropin receptor (Homo sapiens) (UniProt P16473); assay: qHTS Assay for Antagonists of the Thyroid Stimulating Hormone Receptor (AID 488980); note: series mostly up to about 58 µM
Procedure, shortened: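 HEK293 cells transfected with human TSHR, suspended in HEPES-buffered HBSS with 70 uM RO 20-1724, were treated with compounds plus TSH at EC80 (4 nM final). cAMP was measured by competitive HTRF (cryptate anti-cAMP antibody, cAMP-d2 acceptor).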

[6] = target: D(1A) dopamine receptor (Homo sapiens) (UniProt P21728); assay: HTS Assay for Allosteric Agonists of the Human D1 Dopamine Receptor: Primary Screen for Agonists (AID 488981)
Procedure, shortened: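 Tetracycline-induced HEK293 Trex D1 cells with forced coupling to calcium, loaded with no-wash calcium dye; kinetic fluorescence read 180 s after compound addition for agonism, then a further 180 s after an EC20 dopamine challenge for potentiation.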

[7] = Quantitative high throughput screen for delayed death inhibitors of the malarial parasite plastid, 96 hour incubation (AID 488745); note: series mostly up to about 29 µM; nearly all actives have a fitted effect of over 70% in size
Procedure, shortened: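 Two-generation (96 h) exposure of luciferase-reporter P. falciparum in erythrocytes, 2% hematocrit, 0.1% parasitemia final, 37 C, 5% CO2, RPMI 1640 with 0.5% Albumax. Growth inhibition scored by reduced luminescence.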

[8] = Quantitative high throughput screen for delayed death inhibitors of the malarial parasite plastid, 48 hour incubation (AID 488752); note: nearly all actives have a fitted effect of over 65% in size
Procedure, shortened: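 Cultures: infected erythrocytes at final 2% hematocrit and 0.1% parasitemia in Albumax-supplemented RPMI. Parasites express integrated firefly luciferase. Incubation with compound lasts 48 h before luminescent detection of remaining reporter activity.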

[9] = target: Thioredoxin reductase 1, cytoplasmic (Rattus norvegicus) (UniProt O89049); assay: qHTS Assay for Inhibitors of Mammalian Selenoprotein Thioredoxin Reductase 1 (TrxR1) (AID 488773); conditions: Potency: inhibition; note: nearly all actives have a fitted effect of over 40% in size; note: potency is the fitted concentration of half-maximal effect
Procedure, shortened: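 Inhibition is scored from the loss of NADPH fluorescence between first and last reads of an 8-min kinetic run. Selenite (400 uM) was the substrate, added after 15 min compound preincubation at room temperature.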

[10] = target: Chromobox protein homolog 1 (Homo sapiens) (UniProt P83916); assay: qHTS Validation Assay for Inhibitors of HP1-beta Chromodomain Interactions with Methylated Histone Tails (AID 488953); note: nearly all actives have a fitted effect of over 50% in size; note: potency is the fitted concentration of half-maximal effect
Procedure, shortened: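 Compounds pinned into a preassembled complex of HP1-beta and trimethyl-K9 histone H3(1-18) biotin peptide (50 nM each; PBS pH 7.4, 0.01% Tween-20). After 30 min, bead-based AlphaScreen detection followed.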

Measured: Potency

Sequence of M-phase phosphoprotein 8 (Homo sapiens) (Q99549 whole entry, looked up): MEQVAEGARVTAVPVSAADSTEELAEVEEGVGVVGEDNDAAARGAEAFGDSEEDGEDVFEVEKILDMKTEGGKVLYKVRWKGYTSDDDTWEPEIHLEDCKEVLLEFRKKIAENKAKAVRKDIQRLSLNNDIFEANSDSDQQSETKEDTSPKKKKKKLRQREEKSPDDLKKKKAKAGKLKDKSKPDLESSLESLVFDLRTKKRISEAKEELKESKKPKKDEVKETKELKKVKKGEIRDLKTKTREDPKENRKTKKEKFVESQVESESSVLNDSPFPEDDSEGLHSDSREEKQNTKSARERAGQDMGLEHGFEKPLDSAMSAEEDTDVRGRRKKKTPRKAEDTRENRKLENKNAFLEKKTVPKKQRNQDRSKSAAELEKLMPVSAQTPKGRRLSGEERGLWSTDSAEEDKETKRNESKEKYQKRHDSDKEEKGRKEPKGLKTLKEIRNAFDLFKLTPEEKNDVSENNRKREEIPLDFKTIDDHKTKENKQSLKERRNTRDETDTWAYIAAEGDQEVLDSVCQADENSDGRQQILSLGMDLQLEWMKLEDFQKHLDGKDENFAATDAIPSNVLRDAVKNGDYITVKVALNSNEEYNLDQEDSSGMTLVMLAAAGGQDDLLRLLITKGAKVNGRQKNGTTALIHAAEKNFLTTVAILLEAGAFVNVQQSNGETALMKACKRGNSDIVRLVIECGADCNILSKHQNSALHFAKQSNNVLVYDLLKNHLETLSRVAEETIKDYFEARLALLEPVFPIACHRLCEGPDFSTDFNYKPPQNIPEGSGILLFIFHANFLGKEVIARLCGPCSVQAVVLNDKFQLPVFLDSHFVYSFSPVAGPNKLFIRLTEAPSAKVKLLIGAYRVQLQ
Sequence of Thyrotropin receptor (Homo sapiens) (P16473 whole entry, looked up): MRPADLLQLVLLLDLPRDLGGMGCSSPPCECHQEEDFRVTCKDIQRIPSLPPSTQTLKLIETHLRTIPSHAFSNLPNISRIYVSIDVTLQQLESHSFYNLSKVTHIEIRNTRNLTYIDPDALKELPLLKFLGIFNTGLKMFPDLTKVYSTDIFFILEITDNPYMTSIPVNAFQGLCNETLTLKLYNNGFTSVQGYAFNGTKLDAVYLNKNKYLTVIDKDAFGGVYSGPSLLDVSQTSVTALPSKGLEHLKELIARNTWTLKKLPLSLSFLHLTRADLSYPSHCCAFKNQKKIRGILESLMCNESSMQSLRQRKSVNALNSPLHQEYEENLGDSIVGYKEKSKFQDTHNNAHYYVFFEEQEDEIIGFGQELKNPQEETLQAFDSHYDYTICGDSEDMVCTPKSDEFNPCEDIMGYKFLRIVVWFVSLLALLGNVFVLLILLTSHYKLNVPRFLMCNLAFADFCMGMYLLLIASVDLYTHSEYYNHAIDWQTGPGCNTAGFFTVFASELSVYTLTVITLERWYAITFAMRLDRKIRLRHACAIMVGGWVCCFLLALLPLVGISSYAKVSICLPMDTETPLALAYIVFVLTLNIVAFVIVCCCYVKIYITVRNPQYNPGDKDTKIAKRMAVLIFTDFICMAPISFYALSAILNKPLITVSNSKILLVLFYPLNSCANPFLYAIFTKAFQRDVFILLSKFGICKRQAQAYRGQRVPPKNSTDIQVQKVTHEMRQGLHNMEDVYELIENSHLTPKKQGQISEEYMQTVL
Sequence of D(1A) dopamine receptor (Homo sapiens) (P21728 whole entry, looked up): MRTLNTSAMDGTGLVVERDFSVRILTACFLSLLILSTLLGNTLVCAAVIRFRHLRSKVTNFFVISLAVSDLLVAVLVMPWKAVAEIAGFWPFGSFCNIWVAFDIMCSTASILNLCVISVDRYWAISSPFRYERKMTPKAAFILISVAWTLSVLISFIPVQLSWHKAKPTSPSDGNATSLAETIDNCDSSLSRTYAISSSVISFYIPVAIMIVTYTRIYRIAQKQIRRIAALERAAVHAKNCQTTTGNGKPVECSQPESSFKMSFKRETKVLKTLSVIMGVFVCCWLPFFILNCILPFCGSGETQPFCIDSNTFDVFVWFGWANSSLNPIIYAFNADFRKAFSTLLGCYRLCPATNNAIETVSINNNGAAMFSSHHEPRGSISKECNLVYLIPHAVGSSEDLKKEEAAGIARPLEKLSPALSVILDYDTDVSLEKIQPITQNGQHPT
Sequence of Methanococcus maripaludis chaperonin (MmCpn) (Q6LX38 1-543): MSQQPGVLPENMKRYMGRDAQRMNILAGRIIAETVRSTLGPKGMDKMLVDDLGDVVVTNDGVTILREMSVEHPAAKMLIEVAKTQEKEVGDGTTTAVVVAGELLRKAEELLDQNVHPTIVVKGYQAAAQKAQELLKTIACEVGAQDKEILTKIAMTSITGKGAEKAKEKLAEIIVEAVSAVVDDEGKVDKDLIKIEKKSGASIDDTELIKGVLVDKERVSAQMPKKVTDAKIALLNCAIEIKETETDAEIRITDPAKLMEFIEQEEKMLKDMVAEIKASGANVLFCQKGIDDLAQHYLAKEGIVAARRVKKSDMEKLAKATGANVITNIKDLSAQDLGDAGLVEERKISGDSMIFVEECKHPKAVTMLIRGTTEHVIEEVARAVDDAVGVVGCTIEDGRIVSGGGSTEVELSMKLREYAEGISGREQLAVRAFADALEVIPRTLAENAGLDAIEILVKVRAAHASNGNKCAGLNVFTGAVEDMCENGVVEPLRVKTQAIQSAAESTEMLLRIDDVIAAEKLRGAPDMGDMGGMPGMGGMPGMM
Sequence of Transient receptor potential cation channel subfamily V member 1 (Homo sapiens) (Q8NER1 whole entry, looked up): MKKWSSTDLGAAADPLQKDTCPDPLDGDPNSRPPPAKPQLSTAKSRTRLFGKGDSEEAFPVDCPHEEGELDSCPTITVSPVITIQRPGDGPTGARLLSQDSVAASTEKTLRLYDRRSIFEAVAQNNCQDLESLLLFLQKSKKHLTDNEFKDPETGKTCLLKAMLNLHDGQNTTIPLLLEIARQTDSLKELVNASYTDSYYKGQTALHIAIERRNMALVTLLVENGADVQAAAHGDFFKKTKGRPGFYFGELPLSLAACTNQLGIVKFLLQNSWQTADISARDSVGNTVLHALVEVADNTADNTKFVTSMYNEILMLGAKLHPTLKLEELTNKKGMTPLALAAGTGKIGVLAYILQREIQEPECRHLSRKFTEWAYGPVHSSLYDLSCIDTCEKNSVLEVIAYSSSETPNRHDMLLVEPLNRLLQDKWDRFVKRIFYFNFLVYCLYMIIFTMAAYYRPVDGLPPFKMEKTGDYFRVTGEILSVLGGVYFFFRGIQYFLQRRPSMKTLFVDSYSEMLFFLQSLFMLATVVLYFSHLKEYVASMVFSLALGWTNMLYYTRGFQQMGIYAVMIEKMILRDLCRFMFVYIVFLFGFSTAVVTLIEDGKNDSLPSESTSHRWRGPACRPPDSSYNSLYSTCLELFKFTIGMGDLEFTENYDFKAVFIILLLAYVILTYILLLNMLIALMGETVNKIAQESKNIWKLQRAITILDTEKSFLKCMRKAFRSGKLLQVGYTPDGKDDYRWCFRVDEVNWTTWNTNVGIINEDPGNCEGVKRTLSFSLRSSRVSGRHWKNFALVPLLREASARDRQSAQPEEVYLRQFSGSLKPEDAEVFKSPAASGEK
Sequence of Chromobox protein homolog 1 (Homo sapiens) (P83916 whole entry, looked up): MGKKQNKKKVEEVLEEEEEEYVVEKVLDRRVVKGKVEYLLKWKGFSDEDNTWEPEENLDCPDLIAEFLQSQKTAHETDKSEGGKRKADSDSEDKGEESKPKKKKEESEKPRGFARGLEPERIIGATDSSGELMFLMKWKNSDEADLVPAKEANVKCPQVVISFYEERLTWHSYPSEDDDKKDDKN
Sequence of Thioredoxin reductase 1, cytoplasmic (Rattus norvegicus) (O89049 whole entry, looked up): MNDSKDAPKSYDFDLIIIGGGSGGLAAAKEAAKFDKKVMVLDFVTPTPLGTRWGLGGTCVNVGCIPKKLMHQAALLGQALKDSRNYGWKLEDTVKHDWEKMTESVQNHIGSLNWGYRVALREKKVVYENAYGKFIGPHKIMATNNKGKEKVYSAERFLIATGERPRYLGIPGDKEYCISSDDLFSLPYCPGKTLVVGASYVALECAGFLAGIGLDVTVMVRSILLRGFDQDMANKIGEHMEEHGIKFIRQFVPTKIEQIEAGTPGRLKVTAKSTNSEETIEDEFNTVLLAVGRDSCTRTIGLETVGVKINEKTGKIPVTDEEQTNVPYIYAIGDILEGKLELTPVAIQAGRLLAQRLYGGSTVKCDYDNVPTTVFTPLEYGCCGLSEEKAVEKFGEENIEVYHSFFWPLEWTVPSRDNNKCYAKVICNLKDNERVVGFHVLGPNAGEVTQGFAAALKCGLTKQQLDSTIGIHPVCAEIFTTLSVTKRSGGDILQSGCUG

CC1(C)CCC2=C(O1)c1ccccc1C(=O)C2=O
active: [1] 18.9 µM
inactive: [2] | [3] | [4] | [5] | [6]

C[N+](C)(C)CCCCCC[N+](C)(C)C
not listed: [5]
inactive: all other assays above

O=c1cc(-c2ccc(O)cc2)oc2cc(O)cc(O)c12
not listed: [7] | [8]
inactive: all other assays above

CN(C)CCC(c1ccccc1)c1ccccn1 (stereo not given)
inactive: all assays above

Clc1ccc(C(c2ccc(Cl)cc2)n2cc[n+](CC(OCc3ccc(Cl)cc3Cl)c3ccc(Cl)cc3Cl)c2)cc1 (stereo not given)
inactive: [1] | [9] | [3] | [6]

CCCCC1C(=O)N(c2ccccc2)N(c2ccccc2)C1=O
not listed: [7] | [8] | [10]
inactive: all other assays above

CC(=O)O[C@]1(C(C)=O)CC[C@H]2[C@@H]3C=C(Cl)C4=CC(=O)[C@@H]5C[C@@H]5[C@]4(C)[C@H]3CC[C@@]21C
inactive: [1] | [9] | [2] | [10] | [3] | [6]

CC1=C(/C=C/C(C)=C/C=C/C(C)=C/C(=O)Nc2ccc(O)cc2)C(C)(C)CCC1
inactive: [2] | [3] | [5] | [6]
active: [10] 39.8 µM

CCn1cc(C(=O)O)c(=O)c2ccc(C)nc21
inactive: [1] | [9] | [10] | [3] | [6]

CCCCCN(C)CCC(O)(P(=O)(O)O)P(=O)(O)O
inactive: [1] | [9] | [2] | [10] | [3] | [6]

O=c1c(-c2ccc(O)cc2)coc2cc(O)ccc12
active: [9] 8.44 µM
not listed: [7] | [8]
inactive: all other assays above

O=C(NCCN1CCOCC1)c1ccc(Cl)cc1
inactive: [1] | [9] | [2] | [3] | [6]

NCCS
not listed: [1] | [5] | [10]
inactive: all other assays above

CC(=O)c1ccc(S(=O)(=O)NC(=O)NC2CCCCC2)cc1
inactive: all assays above

NC(N)=Nc1nc(CSCC/C(N)=N/S(N)(=O)=O)cs1
not listed: [5]
inactive: all other assays above

O=C(O)CCc1nc(-c2ccccc2)c(-c2ccccc2)o1
not listed: [2]
inactive: all other assays above

COc1cccc(-c2cc(=O)c3ccccc3o2)c1N
not listed: [7] | [8]
inactive: all other assays above

CCCNC(=O)NS(=O)(=O)c1ccc(Cl)cc1
inactive: all assays above

CC(C)OC(=O)C(C)(C)Oc1ccc(C(=O)c2ccc(Cl)cc2)cc1
not listed: [7] | [8]
inactive: all other assays above
